Laboratory results taken from PubChem BioAssay (Tox21).
Values joined by “and” are separate entries in the source; they are usually repeats but may differ in a detail not shown here. Equal entries are not always repeated. Records with an inconclusive call do not appear. Where a call stands in place of a potency, no number is given. A structure can be active in one record and inactive in another. Active and inactive are the calls of the source. Calls follow the shape of the dose curve; as a rule, active = well fitted curve in the direction sought with a large enough effect in the repeat runs; inconclusive = weak or mixed curves; inactive = no such curve, though single readings can be large; an effect the other way counts as inactive or inconclusive.

These compounds were tested against Cytochrome P450 2C9 (Homo sapiens) (UniProt P11712) (assay: Cytochrome P450 Family 2 Subfamily C Member 9 (CYP2C9) small molecule antagonists: luciferase reporter qHTS assay (AID 1671198; also: potency is read from the fitted curve at half-maximal effect)). Settings: P450-Glo CYP2C9 enzyme assay, luciferin luminescence; series mostly up to 115 µM.
Chain of Cytochrome P450 2C9 (Homo sapiens) (P11712 whole entry, looked up): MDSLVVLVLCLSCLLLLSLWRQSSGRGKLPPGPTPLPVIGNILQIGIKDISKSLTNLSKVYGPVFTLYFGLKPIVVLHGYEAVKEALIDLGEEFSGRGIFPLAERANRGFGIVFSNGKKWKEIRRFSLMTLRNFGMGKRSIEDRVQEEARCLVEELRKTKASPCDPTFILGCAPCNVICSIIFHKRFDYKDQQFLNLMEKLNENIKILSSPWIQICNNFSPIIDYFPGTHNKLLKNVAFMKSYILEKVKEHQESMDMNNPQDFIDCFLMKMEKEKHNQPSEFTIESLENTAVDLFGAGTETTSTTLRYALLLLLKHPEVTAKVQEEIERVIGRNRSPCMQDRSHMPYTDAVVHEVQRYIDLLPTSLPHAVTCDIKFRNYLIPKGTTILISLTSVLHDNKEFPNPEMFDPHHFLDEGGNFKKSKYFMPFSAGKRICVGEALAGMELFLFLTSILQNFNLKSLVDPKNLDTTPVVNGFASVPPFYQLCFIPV
Procedure, shortened: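 P450-Glo proluciferin substrate with CYP2C9 enzyme; 10 min RT preincubation, then NADPH regeneration 1 h at 37C; luciferin detection reagent 20 min RT, luminescence in relative luminescence units.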
Also: nearly all actives have a fitted effect of over 50% in size.

SMILES | Potency
COc1ccc(N)c(C)c1 | 35.4 µM (active) and 63.3 µM (active)
CCCCCCCO | inactive
C[Si]1(C)O[Si](C)(C)O[Si](C)(C)O[Si](C)(C)O1 | inactive
CC(O)CC(C)(C)O (stereo not given) | inactive
CC(C)OC(=O)COc1ccc(Cl)cc1Cl | 35 µM (active) and 35.6 µM (active)
CCCCCC(=O)O | inactive
CN(C)c1ccc(Cc2ccc(N(C)C)cc2)cc1 | 12.7 µM (active) and 31.7 µM (active)
c1ccc(Oc2ccccc2)cc1 | inactive
CCCCCCCCCCCC(=O)OC | inactive
CC(C)(C)c1cc(Cc2cc(C(C)(C)C)c(O)c(C(C)(C)C)c2)cc(C(C)(C)C)c1O | inactive
CC1(C)OC[C@@H]2O[C@@]3(C(=O)O)OC(C)(C)O[C@H]3[C@@H]2O1 | inactive
CC(=O)OC1CC(C)OC(C)O1 (stereo not given) | inactive
CC(C)c1cccc(C(C)C)c1 | inactive
CNC(=O)Oc1ccc2c(c1)[C@]1(C)CCN(C)[C@@H]1N2C | 71 µM (active) and inactive
CN/C(=C\[N+](=O)[O-])NCCSCc1csc(CN(C)C)n1 | inactive
N[C@H](Cc1c[nH]c2ccccc12)C(=O)O | inactive
O=C(O)c1ccc(C(=O)O)c(C(=O)O)c1 | inactive
CCO[Si](CCC#N)(OCC)OCC | inactive
O=C1C(c2[nH]c3ccccc3c2O)=Nc2ccccc21 | inactive
CC1(C)NC(=O)NC1=O | inactive
CN(C)CCOC(=O)COc1ccc(Cl)cc1 | inactive
CC(C)CC(C)O (stereo not given) | inactive and 31.7 µM (active)
c1ccc2c(c1)Cc1ccccc1-2 | inactive and 39.9 µM (active)
O=C(O)CCCCCCCCC(=O)O | inactive
CSc1ccc(Cl)cc1 | inactive
CC(C)CC(=O)CC(C)CC(C)C (stereo not given) | inactive
C=CCCCCCCCCC(=O)O | 39.9 µM (active)

The compounds below were run against Cytochrome P450 1A2 (Homo sapiens) (UniProt P05177) (assay: Cytochrome P450 Family 1 Subfamily A Member 2 (CYP1A2) small molecule antagonists: luciferase reporter qHTS assay (AID 1671199; also: potency is read from the fitted curve at half-maximal effect)). Settings: P450-Glo CYP1A2 enzyme, luciferin luminescence, 1 h; series mostly up to 115 µM.
Chain of Cytochrome P450 1A2 (Homo sapiens) (P05177 whole entry, looked up): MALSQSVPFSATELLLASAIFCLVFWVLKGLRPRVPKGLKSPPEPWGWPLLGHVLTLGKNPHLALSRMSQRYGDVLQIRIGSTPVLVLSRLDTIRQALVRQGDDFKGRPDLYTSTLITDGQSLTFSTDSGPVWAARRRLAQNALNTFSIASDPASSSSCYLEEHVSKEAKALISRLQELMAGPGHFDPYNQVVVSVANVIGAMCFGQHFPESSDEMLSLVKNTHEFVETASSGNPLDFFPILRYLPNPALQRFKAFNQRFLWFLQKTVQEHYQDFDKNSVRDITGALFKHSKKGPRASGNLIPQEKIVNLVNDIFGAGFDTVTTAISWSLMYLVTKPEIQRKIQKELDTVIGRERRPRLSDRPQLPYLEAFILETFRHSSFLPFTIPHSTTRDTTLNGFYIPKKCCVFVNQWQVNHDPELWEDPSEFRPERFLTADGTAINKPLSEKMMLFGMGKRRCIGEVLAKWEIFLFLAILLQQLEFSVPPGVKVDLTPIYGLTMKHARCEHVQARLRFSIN
Procedure, shortened: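 Luminescence readout (relative luminescence units) after luciferin detection reagent, 20 min RT. Preceded by 1 h room-temperature CYP1A2 reaction with NADPH regeneration solution following 10 min compound preincubation with enzyme and proluciferin substrate. Furafylline positive control.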

SMILES | Potency
CCCCCCCCCCN | 31.9 µM (active) and 31.7 µM (active)
COc1ccc(N)c(C)c1 | 15.8 µM (active) and 12.6 µM (active)
CC(CCO)CC(C)(C)C (stereo not given) | inactive
CCCCCCCO | inactive
C[Si]1(C)O[Si](C)(C)O[Si](C)(C)O[Si](C)(C)O1 | inactive
CC(O)CC(C)(C)O (stereo not given) | inactive
CC(C)OC(=O)COc1ccc(Cl)cc1Cl | 6.23 µM (active) and 63.3 µM (active)
CCCCCC(=O)O | inactive
CN(C)c1ccc(Cc2ccc(N(C)C)cc2)cc1 | 2.26 µM (active) and 5.03 µM (active)
c1ccc(Oc2ccccc2)cc1 | inactive
CCCCCCCCCCCC(=O)OC | inactive
COc1cc(OC)c(C(=O)CCCN2CCCC2)c(OC)c1 | inactive
CC(C)(C)c1cc(Cc2cc(C(C)(C)C)c(O)c(C(C)(C)C)c2)cc(C(C)(C)C)c1O | inactive and 71 µM (active)
CC1(C)OC[C@@H]2O[C@@]3(C(=O)O)OC(C)(C)O[C@H]3[C@@H]2O1 | inactive
O=[N+]([O-])c1ccc2nc[nH]c2c1 | 36.3 µM (active) and 39.9 µM (active)
CC(=O)OC1CC(C)OC(C)O1 (stereo not given) | inactive

SMILES | Potency
CC(C)c1cccc(C(C)C)c1 | inactive
CNC(=O)Oc1ccc2c(c1)[C@]1(C)CCN(C)[C@@H]1N2C | inactive
CN/C(=C\[N+](=O)[O-])NCCSCc1csc(CN(C)C)n1 | inactive
OCc1ccccc1 | inactive
CCNc1ccccc1 | 32.3 µM (active) and inactive
O=C(O)c1ccc(C(=O)O)c(C(=O)O)c1 | inactive
CCO[Si](CCC#N)(OCC)OCC | inactive
O=S(=O)(O)c1ccc(N=Nc2c(O)ccc3cc(S(=O)(=O)O)ccc23)cc1 | 40.1 µM (active)
O=C1C(c2[nH]c3ccccc3c2O)=Nc2ccccc21 | inactive and 34.7 µM (active)
C=CCc1ccc(OC)c(OC)c1 | 18 µM (active) and 22.4 µM (active)
CC1(C)NC(=O)NC1=O | 35.8 µM (active)
c1ccc2c(c1)Cc1ccccc1-2 | 25.6 µM (active) and 7.96 µM (active)
CSc1ccc(Cl)cc1 | inactive
CC(C)CC(=O)CC(C)CC(C)C (stereo not given) | inactive
C=CCCCCCCCCC(=O)O | inactive

Each compound was assayed against Voltage-gated inwardly rectifying potassium channel KCNH2 (Homo sapiens) (UniProt Q12809) (assay: Human Ether-a-go-go-Related Gene (hERG) channel small molecule antagonists: fluorescence cell-based qHTS assay (AID 1671200;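 also: hERG-expressing U2OS cells given a thallium stimulus after FluxOR II dye loading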)). Settings: hERG-U2OS cells, FluxOR thallium flux fluorescence; series mostly up to 76.8 µM.
Chain of Voltage-gated inwardly rectifying potassium channel KCNH2 (Homo sapiens) (Q12809 whole entry, looked up): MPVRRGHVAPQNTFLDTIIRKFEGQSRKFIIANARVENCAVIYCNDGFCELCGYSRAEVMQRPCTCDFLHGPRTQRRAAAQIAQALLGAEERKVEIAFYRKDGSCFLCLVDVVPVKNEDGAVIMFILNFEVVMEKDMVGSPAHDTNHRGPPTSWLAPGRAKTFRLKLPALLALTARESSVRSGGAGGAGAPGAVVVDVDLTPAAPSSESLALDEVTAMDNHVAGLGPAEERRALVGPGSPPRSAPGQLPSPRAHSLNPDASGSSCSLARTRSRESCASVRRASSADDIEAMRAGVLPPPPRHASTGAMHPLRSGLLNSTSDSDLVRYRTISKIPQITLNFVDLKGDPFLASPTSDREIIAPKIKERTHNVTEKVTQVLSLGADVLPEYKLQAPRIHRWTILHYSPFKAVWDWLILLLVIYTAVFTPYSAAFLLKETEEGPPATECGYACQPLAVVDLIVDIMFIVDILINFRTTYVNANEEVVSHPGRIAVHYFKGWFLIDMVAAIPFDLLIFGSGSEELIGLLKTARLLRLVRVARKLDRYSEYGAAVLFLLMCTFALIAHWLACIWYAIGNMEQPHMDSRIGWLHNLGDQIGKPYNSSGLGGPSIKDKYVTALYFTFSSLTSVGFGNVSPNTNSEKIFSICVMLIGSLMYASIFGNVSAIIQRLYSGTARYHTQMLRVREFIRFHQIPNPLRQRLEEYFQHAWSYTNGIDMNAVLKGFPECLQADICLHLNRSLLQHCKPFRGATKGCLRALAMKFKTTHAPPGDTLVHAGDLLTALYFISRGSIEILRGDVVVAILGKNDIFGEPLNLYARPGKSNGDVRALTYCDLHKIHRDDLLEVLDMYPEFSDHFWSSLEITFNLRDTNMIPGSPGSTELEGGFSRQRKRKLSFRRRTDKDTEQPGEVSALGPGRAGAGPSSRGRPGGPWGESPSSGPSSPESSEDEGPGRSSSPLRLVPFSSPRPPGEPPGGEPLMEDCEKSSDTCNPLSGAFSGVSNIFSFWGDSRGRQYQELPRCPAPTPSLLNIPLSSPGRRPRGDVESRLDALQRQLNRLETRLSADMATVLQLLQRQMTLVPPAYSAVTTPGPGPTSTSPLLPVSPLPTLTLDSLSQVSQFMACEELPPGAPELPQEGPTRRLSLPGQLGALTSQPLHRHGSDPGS
Procedure, shortened: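 hERG-U2OS cells plated overnight at 37 C, loaded with FluxOR II dye 1 h at RT in dark; after 10 min, thallium stimulus added. Fluorescence (480/540 nm) read kinetically for 2 min at 1 s intervals.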

SMILES | Potency
CCCCCCCCCCN | inactive
COc1ccc(N)c(C)c1 | inactive
CC(CCO)CC(C)(C)C (stereo not given) | inactive
CCCCCCCO | inactive
C[Si]1(C)O[Si](C)(C)O[Si](C)(C)O[Si](C)(C)O1 | inactive
CC(O)CC(C)(C)O (stereo not given) | inactive
CC(C)OC(=O)COc1ccc(Cl)cc1Cl | inactive
CCCCCC(=O)O | inactive
c1ccc(Oc2ccccc2)cc1 | inactive
CCCCCCCCCCCC(=O)OC | inactive
COc1cc(OC)c(C(=O)CCCN2CCCC2)c(OC)c1 | inactive
CC(C)(C)c1cc(Cc2cc(C(C)(C)C)c(O)c(C(C)(C)C)c2)cc(C(C)(C)C)c1O | inactive
CC1(C)OC[C@@H]2O[C@@]3(C(=O)O)OC(C)(C)O[C@H]3[C@@H]2O1 | inactive
O=[N+]([O-])c1ccc2nc[nH]c2c1 | inactive
CC(=O)OC1CC(C)OC(C)O1 (stereo not given) | inactive
CC(C)c1cccc(C(C)C)c1 | inactive
CCCCOC(=O)c1ccc(N)cc1 | inactive
CNC(=O)Oc1ccc2c(c1)[C@]1(C)CCN(C)[C@@H]1N2C | inactive
CN/C(=C\[N+](=O)[O-])NCCSCc1csc(CN(C)C)n1 | inactive

SMILES | Potency
O=S(=O)(O)c1ccccc1 | inactive
OCc1ccccc1 | inactive
CCNc1ccccc1 | inactive
N[C@H](Cc1c[nH]c2ccccc12)C(=O)O | inactive
O=C(O)c1ccc(C(=O)O)c(C(=O)O)c1 | inactive
CCO[Si](CCC#N)(OCC)OCC | inactive
O=S(=O)(O)c1ccc(N=Nc2c(O)ccc3cc(S(=O)(=O)O)ccc23)cc1 | inactive
O=C1C(c2[nH]c3ccccc3c2O)=Nc2ccccc21 | inactive
C=CCc1ccc(OC)c(OC)c1 | inactive
CC1(C)NC(=O)NC1=O | inactive
CN(C)CCOC(=O)COc1ccc(Cl)cc1 | inactive
CC(C)CC(C)O (stereo not given) | inactive
COc1ccccc1OCC(O)CO (stereo not given) | inactive
c1ccc2c(c1)Cc1ccccc1-2 | inactive
O=C(O)CCCCCCCCC(=O)O | inactive
CSc1ccc(Cl)cc1 | inactive
CC(C)CC(=O)CC(C)CC(C)C (stereo not given) | inactive
C=CCCCCCCCCC(=O)O | inactive
